Composite z-score and z-score data for 17 compounds are collected here from PubChem BioAssay.

Molecules are shown by their SMILES. The source made the active and inactive calls.

Experiment [1] is described as follows: binders of probe aFSTL3 on microarray, primary screen, stem cell growth factor project, biochemical, small-molecule microarray, fluorescence 635/667 (AID 1064).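 Also: measures binding of the biotinylated anti-FSTL3 antibody to printed compounds.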 As to conditions: higher = more signal.
Experiment [2] is described as follows: binders from COS7 lysate, DM2A8 probe, primary screen, torsin A project, cell lysate, small-molecule microarray, fluorescence 635/667 (AID 1065). As to conditions: higher = more signal, COS7 lysate expressing mutant human TOR1A.
Experiment [3] in a line: binders of probe aFGF2 on microarray, primary screen, stem cell growth factor project, biochemical, small-molecule microarray, fluorescence 635/667 (AID 1067).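 Also: measures binding of biotinylated aFGF2 protein to printed compounds on slides; z-score merges feature fluorescence and signal-to-noise across triplicate slides.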 As to conditions: higher = more signal.
A short description of experiment [4]: binders of probe aFGF10 on microarray, primary screen, stem cell growth factor project, biochemical, small-molecule microarray, fluorescence 635/667 (AID 1071).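 Also: score merges 667 nm spot intensity and signal to noise from triplicate slides.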 As to conditions: higher = more signal.
For experiment [5], the target named is Neurogenic locus notch homolog protein 2 (Homo sapiens) (UniProt Q04721). In words: Notch2 binders on small-molecule microarrays, primary screen, biochemical, small-molecule microarray, 635 nm fluorescence, stem cell growth factors (AID 1073). As to conditions: Notch2 binding, higher = more signal.
In experiment [6] the target is Pro-neuregulin-1, membrane-bound isoform (Homo sapiens) (UniProt Q02297). Nature of the experiment: NRG1 binders on small-molecule microarrays, primary screen, psychiatric disease protein project, biochemical, small-molecule microarray, fluorescence 635/667 (AID 1075).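 Also: score combines 667 nm spot fluorescence with signal to noise.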 As to conditions: NRG1 binding, 635 nm fluorescence, higher = more signal.
Experiment [7] concerns Neuregulin-1 EGF-like domain. In words: binders of neuregulin-1 EGF-like domain, primary screen, biochemical, small-molecule microarray, 635 nm fluorescence (AID 1081).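 Also: binding of the protein to compounds printed on small-molecule microarray slides.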 As to conditions: small-molecule microarray binding, higher = more signal.
The nature of experiment [8]: FRG1 promoter luciferase signal modulators, primary screen, FRG1 inhibition for FSHD, cell-based, C2C12 myotubes, firefly/Renilla luciferase, luminescence (AID 1084). As to conditions: higher = more signal, called active from +8 up or from −8 down.
A short description of experiment [9]: binders of probe aFST on microarray, primary screen, stem cell growth factor project, biochemical, small-molecule microarray, fluorescence 635/667 (AID 1086).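 Also: score merges 667 nm fluorescence with signal-to-noise of each printed compound spot.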 As to conditions: higher = more signal.
Experiment [10] can be described thus: binders of probe aHhip on microarray, primary screen, stem cell growth factor project, biochemical, small-molecule microarray, fluorescence 635/667 (AID 1087).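 Also: score merges spot fluorescence at 667nm with spot signal to noise ratio.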 As to conditions: higher = more signal.

Sequence of Pro-neuregulin-1, membrane-bound isoform (Homo sapiens) (Q02297 whole entry, looked up, the tested form may be a part, canonical isoform): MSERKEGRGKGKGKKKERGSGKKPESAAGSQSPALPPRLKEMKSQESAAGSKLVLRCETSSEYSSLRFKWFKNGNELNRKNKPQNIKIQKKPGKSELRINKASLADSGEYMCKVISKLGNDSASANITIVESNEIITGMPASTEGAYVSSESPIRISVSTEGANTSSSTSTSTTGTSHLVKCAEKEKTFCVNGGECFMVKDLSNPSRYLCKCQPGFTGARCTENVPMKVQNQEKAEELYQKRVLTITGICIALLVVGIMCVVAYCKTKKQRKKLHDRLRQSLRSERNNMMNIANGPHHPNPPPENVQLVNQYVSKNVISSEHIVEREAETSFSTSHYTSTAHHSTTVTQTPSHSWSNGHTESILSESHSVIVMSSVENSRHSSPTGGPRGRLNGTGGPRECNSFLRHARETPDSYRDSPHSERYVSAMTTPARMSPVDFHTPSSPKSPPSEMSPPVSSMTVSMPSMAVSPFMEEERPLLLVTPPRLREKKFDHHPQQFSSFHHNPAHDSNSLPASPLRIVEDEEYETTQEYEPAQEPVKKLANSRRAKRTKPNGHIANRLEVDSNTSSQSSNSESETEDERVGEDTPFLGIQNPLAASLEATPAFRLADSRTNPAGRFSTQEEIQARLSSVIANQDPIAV
Sequence of Neurogenic locus notch homolog protein 2 (Homo sapiens) (Q04721 whole entry, looked up, canonical isoform): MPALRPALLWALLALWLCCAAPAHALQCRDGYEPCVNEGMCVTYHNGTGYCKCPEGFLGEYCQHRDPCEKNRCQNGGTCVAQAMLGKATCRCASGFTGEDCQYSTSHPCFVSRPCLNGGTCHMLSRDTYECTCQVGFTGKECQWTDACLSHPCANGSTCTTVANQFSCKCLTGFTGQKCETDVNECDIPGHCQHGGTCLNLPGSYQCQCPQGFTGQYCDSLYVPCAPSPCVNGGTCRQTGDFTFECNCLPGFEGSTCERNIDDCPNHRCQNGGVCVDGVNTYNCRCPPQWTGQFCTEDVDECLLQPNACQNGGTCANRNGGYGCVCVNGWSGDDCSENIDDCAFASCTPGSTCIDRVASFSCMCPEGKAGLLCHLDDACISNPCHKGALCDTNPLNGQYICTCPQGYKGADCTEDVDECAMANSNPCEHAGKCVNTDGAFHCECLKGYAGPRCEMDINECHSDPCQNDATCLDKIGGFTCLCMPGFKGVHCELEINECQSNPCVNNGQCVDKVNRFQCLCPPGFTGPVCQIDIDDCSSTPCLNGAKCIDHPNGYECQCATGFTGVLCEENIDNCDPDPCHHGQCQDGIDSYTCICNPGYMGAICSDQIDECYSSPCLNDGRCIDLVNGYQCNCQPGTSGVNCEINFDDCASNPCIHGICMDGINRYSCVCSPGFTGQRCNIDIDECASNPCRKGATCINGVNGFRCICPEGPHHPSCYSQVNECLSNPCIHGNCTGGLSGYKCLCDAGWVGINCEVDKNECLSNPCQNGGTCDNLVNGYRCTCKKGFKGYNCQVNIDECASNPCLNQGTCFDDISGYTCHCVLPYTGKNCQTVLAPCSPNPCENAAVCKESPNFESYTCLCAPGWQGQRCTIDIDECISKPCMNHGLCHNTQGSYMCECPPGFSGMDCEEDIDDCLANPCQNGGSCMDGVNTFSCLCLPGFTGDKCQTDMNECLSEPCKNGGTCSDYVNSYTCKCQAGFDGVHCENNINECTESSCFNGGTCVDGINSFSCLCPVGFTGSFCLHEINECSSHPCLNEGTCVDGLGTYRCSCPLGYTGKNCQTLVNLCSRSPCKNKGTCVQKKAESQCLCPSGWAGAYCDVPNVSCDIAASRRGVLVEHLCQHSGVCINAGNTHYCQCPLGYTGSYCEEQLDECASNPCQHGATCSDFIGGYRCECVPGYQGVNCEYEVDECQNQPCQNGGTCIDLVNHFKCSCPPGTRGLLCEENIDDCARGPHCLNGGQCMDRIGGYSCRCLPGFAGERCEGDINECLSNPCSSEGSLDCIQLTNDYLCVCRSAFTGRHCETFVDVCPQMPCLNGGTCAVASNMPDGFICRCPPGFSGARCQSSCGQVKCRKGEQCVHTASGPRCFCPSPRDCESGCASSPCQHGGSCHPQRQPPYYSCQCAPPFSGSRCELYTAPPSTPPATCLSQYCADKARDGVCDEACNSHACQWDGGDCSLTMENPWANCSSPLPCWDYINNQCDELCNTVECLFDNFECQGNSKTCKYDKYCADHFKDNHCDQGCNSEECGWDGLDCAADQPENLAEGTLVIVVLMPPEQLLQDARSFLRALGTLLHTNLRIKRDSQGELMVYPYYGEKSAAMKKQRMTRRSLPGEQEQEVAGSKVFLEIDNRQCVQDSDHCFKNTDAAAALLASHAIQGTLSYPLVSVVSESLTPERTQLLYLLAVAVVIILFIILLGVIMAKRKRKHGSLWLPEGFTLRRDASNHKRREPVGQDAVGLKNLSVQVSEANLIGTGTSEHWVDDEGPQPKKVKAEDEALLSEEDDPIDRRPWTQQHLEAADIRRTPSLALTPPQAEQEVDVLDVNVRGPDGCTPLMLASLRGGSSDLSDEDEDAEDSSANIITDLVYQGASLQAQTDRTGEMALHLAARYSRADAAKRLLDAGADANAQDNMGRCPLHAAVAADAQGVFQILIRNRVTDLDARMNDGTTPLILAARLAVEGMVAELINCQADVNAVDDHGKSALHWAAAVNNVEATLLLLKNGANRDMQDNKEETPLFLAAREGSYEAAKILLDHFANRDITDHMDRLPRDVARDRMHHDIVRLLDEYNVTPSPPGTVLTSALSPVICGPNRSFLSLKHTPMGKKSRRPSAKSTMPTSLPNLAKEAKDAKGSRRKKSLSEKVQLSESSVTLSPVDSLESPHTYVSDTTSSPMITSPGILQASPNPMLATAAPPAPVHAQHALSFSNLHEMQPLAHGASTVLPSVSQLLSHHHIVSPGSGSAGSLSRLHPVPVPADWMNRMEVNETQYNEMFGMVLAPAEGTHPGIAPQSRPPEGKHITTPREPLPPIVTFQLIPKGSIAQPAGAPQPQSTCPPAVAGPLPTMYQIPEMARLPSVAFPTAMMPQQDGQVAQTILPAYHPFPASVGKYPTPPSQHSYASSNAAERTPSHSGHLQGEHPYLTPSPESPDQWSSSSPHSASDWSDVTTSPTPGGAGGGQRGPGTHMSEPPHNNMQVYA

As for `O=C1NC(=O)C2C1C=CC(C(O)Cc1ccccc1)N2Nc1ccccn1` (stereo not given), the composite z-score was -0.368 in [1]; 0.0052 in [2]; -0.0154 in [3]; 0.477 in experiment [4]; 1.14 in experiment [5]; 1.79 in experiment [6]. Also, the composite z-score is 0.934 in experiment [7], 0.494 in experiment [9] and -0.0618 in [10]. The z-score in experiment [8] is -0.518 (inactive).
Take `CCN1C(=O)[C@H]2[C@H]3[C@H](O)[C@H](O)CC(=NOCc4ccccc4)[C@H]3CC[C@H]2C1=O`: the composite z-score is -0.5 in [1]; 0.391 in experiment [2]; -0.116 in experiment [3]; 0.611 in experiment [4]; 0.262 in experiment [5]; -0.0759 in experiment [6]. Besides, the figures for the composite z-score in [7], in [9] and in experiment [10] were -0.0363, 0.214 and -0.226, respectively. Moreover, in [8], the z-score was 0.273 (inactive).
`CO[C@@H]1COC(=O)CC=C[C@@H](C)[C@@H]2C=C[C@@H](O)[C@@H](COC(=O)CC=C[C@H]1C)O2`: the composite z-score was -0.42 in experiment [1]; 1.08 in experiment [2]; -0.0861 in experiment [3]; -0.251 in experiment [4]; -0.716 in [5]; -0.688 in experiment [6]. The composite z-score in experiment [7] was -0.523; in experiment [9], -0.176; in experiment [10], -0.16. The z-score in [8] is -0.969 (inactive).
For `CCCCC(=C=CC[C@H](O)c1ccccc1OCCO)C[C@H](O)COCc1ccccc1`, the composite z-score is -0.0094 in [1]; 0.273 in experiment [2]; -0.12 in experiment [3]; -0.249 in [4]; -0.673 in [5]; 0.716 in experiment [6]. The composite z-score in [7] is 0.554; in [9], 0.324; in experiment [10], -0.0296. The z-score in experiment [8] is -1.01 (inactive).
Take `O=C1O[C@@H](c2ccccc2)[C@@H](c2ccccc2)N2[C@@H](c3ccccc3OCCO)[C@]3(C(=O)Nc4ccc(C#CCCO)cc43)[C@@H](C(=O)O)[C@H]12`: the composite z-score in experiment [1] was -1.32; in experiment [2], 0.638; in experiment [3], -0.189; in experiment [4], 0.798; in experiment [5] it was 0.438; in [6], 1.84. Also, the composite z-score in experiment [7] was 1.36; in [9], -0.423; in experiment [10], -0.945. Besides, the z-score in experiment [8] is -1.28 (inactive).
As to `CC(C)(C)N1CC=CC23O[C@@H]4C=CCCOC(=O)C4[C@H]2C(=O)N(CCCCCO)[C@@H]3C1=O` (stereo not given in full), the composite z-score is -0.0873 in experiment [1]; 1.48 in experiment [2]; -0.183 in [3]; 0.448 in experiment [4]; 0.366 in [5]; -0.0196 in experiment [6]. In addition, the composite z-score in experiment [7] was 1.28; in [9] it was -0.443; in experiment [10], 0.0156. The z-score in experiment [8] was -0.85 (inactive).
Take `CC(C)(C)N1C(=O)[C@H]2[C@H]3[C@H](O)[C@H](O)CC(=NO[C@@H]4O[C@H](CO)[C@@H](O)[C@H](O)[C@H]4O)[C@@H]3CC[C@H]2C1=O`: the composite z-score is -0.549 in experiment [1]; -0.151 in [2]; -0.0854 in experiment [3]; 0.705 in experiment [4]; 0.572 in experiment [5]; 0.722 in experiment [6]. The composite z-score in [7] is 1.08; in [9], 0.135; in experiment [10], -0.0994. Further, the z-score in experiment [8] is 0.677 (inactive).
For `COC(=O)[C@@]1(Cc2ccc(OC)cc2)[C@H]2c3cc(C(=O)N4CCCC4)n(Cc4cc(F)c(F)c(F)c4)c3C[C@H]2CN1C(=O)c1ccccc1`, the composite z-score in [1] was 2.91; in experiment [2], 1.05; in experiment [3], 0.746; in experiment [4], 1.19; in [5] it was 1.82; in experiment [6], 1.62. In addition, the composite z-score in [7] was 1.19; in [9], 3.01; in [10], 1.88. For the same compound, the z-score in experiment [8] is -0.104 (inactive).
Consider `Cc1ccc(S[C@]2(C(=O)NCC(F)(F)F)CC(=O)N(Cc3ccccc3Cl)[C@@H]2c2ccc(CO)cc2I)cc1`, for which the composite z-score in experiment [1] is 0.647; in experiment [2] it was -0.193; in experiment [3] it was -0.122; in experiment [4], 0.494; in [5] it was -1.23; in [6], 2.01. Further, the composite z-score is 1.21 in experiment [7], -0.611 in experiment [9] and -0.284 in experiment [10]. Besides, in experiment [8], the z-score is -1.13 (inactive).
Take `Cn1cccc1C(O)C1C=CC2C(=O)NC(=O)C2N1Nc1ccccn1` (stereo not given): the composite z-score was -0.177 in experiment [1]; 0.124 in experiment [2]; -0.179 in experiment [3]; -0.0312 in experiment [4]; 0.359 in experiment [5]; 0.782 in experiment [6]. Moreover, the composite z-score in experiment [7] worked out at 0.371; in experiment [9] it was 0.339; in experiment [10] it was 0.0053. Further, in [8], the z-score was 1.63 (inactive).
As for `CC(C)NC(=O)[C@@H]1c2ccccc2C(=O)N(CC23CC4CC(CC(C4)C2)C3)[C@H]1c1ccc(CO)cc1`, the composite z-score in [1] is -0.438; in [2], -0.0125; in [3], -0.0277; in experiment [4] it was 0.0767; in [5], 1.38; in experiment [6], 0.93. Besides, the values for the composite z-score in experiment [7], in [9] and in experiment [10] were 1.27, 0.839 and -0.434, respectively. Also, the z-score in experiment [8] was -3.34 (inactive).
In the case of `CC(=O)OC[C@H]1O[C@H](C#CCCCc2ccccc2)C=C[C@@H]1OC(C)=O`, the composite z-score in experiment [1] is -0.0129; in experiment [2] it was 0.105; in [3] it was -0.083; in experiment [4] it was 0.73; in [5] it was 0.2; in [6], 0.505. Moreover, the composite z-score is 0.765 in experiment [7], -0.206 in experiment [9] and 0.351 in experiment [10]. Further, in [8], the z-score is -0.13 (inactive).
For the compound `COc1ccc([Si](C)(C)[C@H]2[C@H](CC(=O)N3CCC[C@H]3CO)O[C@@]3(C(=O)N(Cc4cccc(N5C(=O)COc6ccccc65)c4)c4ccccc43)[C@@H]2C)cc1`, the composite z-score is -0.126 in [1]; 0.149 in experiment [2]; -0.0148 in experiment [3]; 0.893 in experiment [4]; 0.308 in experiment [5]; 0.563 in experiment [6]. For the same compound, the values for the composite z-score in experiment [7], in [9] and in experiment [10] were 0.983, -0.0678 and -0.0994, respectively. For the same compound, the z-score in [8] is -4.78 (inactive).
As for `CCOC(=O)[C@H](Cc1ccccc1)NC(=O)CCC1CC(OC(=O)NCc2ccc3c(c2)OCO3)CC2(CCCC(COC(=O)NCC(c3ccccc3)c3ccccc3)O2)O1` (stereo not given in full), the composite z-score in experiment [1] is -0.655; in experiment [2], 0.805; in experiment [3] it was -0.151; in experiment [4], 0.211; in [5], 0.883; in [6] it was 0.716. Also, the composite z-score in [7] was 1.03; in experiment [9], 0.359; in experiment [10] it was -0.306. In experiment [8], the z-score was 1.26 (inactive).
Take `CC(=O)OC[C@H]1O[C@H](CCON=C(C)CCC(=O)OC[C@H]2O[C@H](C#Cc3ccccc3)C=C[C@@H]2Oc2ccc(C)cc2)C=C[C@@H]1OC(C)=O`: the composite z-score in [1] is -0.41; in experiment [2], 0.703; in experiment [3] it was -0.12; in experiment [4] it was 0.479; in experiment [5], -0.126; in experiment [6] it was 0.0383. In addition, the composite z-score was 0.359 in experiment [7], 0.265 in experiment [9] and -0.132 in [10]. Also, in experiment [8], the z-score was 0.718 (inactive).
Take `CC(=O)OC[C@H]1O[C@H](CCON=C[C@@H](C)[C@H](OCc2ccccc2)C(C)C)C=C[C@@H]1OC(C)=O`: the composite z-score was -0.567 in experiment [1]; 0.57 in experiment [2]; -0.101 in experiment [3]; 0.114 in [4]; -0.113 in experiment [5]; -0.114 in [6]. Moreover, the composite z-score is -0.339 in experiment [7], 0.0538 in [9] and 0.312 in experiment [10]. For the same compound, in experiment [8], the z-score is 0.447 (inactive).
Take `c1ccc(C2NCCc3c2[nH]c2ccccc32)cc1` (stereo not given): the composite z-score in experiment [1] was 0.136; in [2] it was 0.548; in experiment [3] it was 0.0183; in experiment [4], 0.0913; in experiment [5], -0.443; in experiment [6] it was 0.464. In addition, the composite z-score in experiment [7] was 0.233; in [9], -0.16; in [10], -0.128. For the same compound, in [8], the z-score is -0.151 (inactive).
